# Reference: PubChem BioAssay (NCATS)
# A number with no mark means an inactive call. Records with an inconclusive call do not appear. Entries that show only a call come without a potency. Activity calls are given as the source filed them. Calls come from the whole dose curve; as a rule, active = well fitted curve in the direction sought with a large enough effect; inconclusive = small, poorly fitted or top-dose-only effect, or another doubt; inactive = no such curve, though single readings can be large; an effect the other way counts as inactive or inconclusive. Where a SMILES comes first, the peptide text is derived from it. Bridges are numbered along the chain shown (N, C = ends).
# Tests used:
# [1] = target: Glutathione peroxidase 1 (Homo sapiens) (UniProt P07203); assay: Primary qHTS Assay for Inhibitors of Recombinant Selenoprotein Glutathione Peroxidase 1 (GPX1) (AID 1845191); note: nearly all actives have a fitted effect of over 65% in size; note: potency is the fitted concentration of half-maximal effect
# Chain of Glutathione peroxidase 1 (Homo sapiens) (P07203 whole entry, looked up): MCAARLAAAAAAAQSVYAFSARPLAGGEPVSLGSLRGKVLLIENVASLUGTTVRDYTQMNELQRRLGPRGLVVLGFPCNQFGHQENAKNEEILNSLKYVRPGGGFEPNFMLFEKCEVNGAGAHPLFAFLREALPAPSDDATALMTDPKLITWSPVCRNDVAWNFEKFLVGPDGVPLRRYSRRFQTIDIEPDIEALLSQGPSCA
# Procedure, shortened: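 10 nM GPX1 + cpd, 30 min RT; start w/ 1 mM GSH, 0.5 mM cumene hydroperoxide, 0.5 mM NADPH, 100 nM GR, 0.01% BSA; buffer 50 mM Tris-HCl pH 7.5, 2 mM EDTA, 150 mM NaCl; Fl 340/450, 0 & 15 min.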
# [2] = target: Phospholipid hydroperoxide glutathione peroxidase GPX4 (Homo sapiens) (UniProt P36969); assay: Primary qHTS Assay for Inhibitors of Recombinant Selenoprotein Glutathione Peroxidase 4 (GPX4) (AID 1845192); note: nearly all actives have a fitted effect of over 65% in size; note: potency is the fitted concentration of half-maximal effect; for activity change, negative = inhibition: series mostly up to about 50 µM
# Chain of Phospholipid hydroperoxide glutathione peroxidase GPX4 (Homo sapiens) (P36969 whole entry, looked up): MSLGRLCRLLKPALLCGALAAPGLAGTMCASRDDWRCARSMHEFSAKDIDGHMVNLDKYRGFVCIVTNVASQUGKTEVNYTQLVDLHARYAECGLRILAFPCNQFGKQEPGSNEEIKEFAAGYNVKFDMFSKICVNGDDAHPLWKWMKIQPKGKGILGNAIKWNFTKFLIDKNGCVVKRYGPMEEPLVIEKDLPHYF
# Procedure, shortened: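 NADPH consumption, followed by fluorescence at 340/450 nm between 0 and 15 min, reports GPX4 activity via coupled glutathione reductase (100 nM). Enzyme 200 nM was pre-exposed to compound 30 min; 0.5 mM cumene hydroperoxide and 1 mM GSH served as substrates.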
# [3] = target: Luciferin 4-monooxygenase (Photinus pyralis) (UniProt P08659); assay: Primary firefly luciferase (FLuc) qHTS assay for identification of artifact compounds. (AID 1845220); note: nearly all actives have a fitted effect of over 60% in size; for activity change, negative = inhibition: series mostly up to about 54 µM
# Procedure, shortened: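 FLuc 10 nM; luciferin 10 uM; ATP 10 uM; Tris-acetate pH 7.6, Mg-acetate 10 mM; 15 min RT preincubation; 5 min reaction; luminescence.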
# [4] = Primary fluorescence-based thiol-reactive (MSTI) qHTS assay for identification of artifact compounds. (AID 1845221); note: nearly all actives have a fitted effect of over 65% in size; note: potency is the fitted concentration of half-maximal effect
# Procedure, shortened: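 MSTI probe at 4 uM final in 2% DMSO/PBS pH 7.4; compounds, 1 h at room temperature in dark. Fluorescence Ex/Em 525/598 nm, normalised to Acetyl-MSTI and MSTI, fitted to 4-parameter Hill.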
# [5] = tested on: Nanoluciferase (engineered Oplophorus gracilirostris luciferase); assay: Primary Nanoluciferase (NLuc) qHTS assay for identification of artifact compounds. (AID 1845222);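 note: NLuc secreted into diluted conditioned medium of S16 cells; series mostly up to about 54 µM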
# Procedure, shortened: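 NLuc from S16 cell medium (1:55) plus test compounds, 15 min, room temperature. Luminescence after Nano-Glo (1:100) addition, 5 min.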
smiles,measurement,setting,value
CCC(c1ccccc1)c1noc(CCN(CC)CC)n1 (centres undefined),Potency,[1],inactive
same,Potency,[2],inactive
NCCCNCCCCNC(=O)C(O)NC(=O)CCCCCCN=C(N)N (centres undefined),Potency,[1],inactive
same,Potency,[2],inactive
O=C1C(c2[nH]c3ccc(S(=O)(=O)O)cc3c2O)=Nc2ccc(S(=O)(=O)O)cc21,Potency,[1],inactive
same,Potency,[2],inactive
C=C1CC2C3CCC4=CC(=O)C=C[C@]4(C)[C@@]3(F)[C@@H](O)C[C@]2(C)[C@@]1(O)C(=O)COC(C)=O (some centres undefined),Potency,[1],inactive
same,Potency,[2],inactive
CSCC[C@H](NC(=O)[C@H](Cc1ccc(OS(=O)(=O)O)cc1)NC(=O)[C@@H](N)CC(=O)O)C(=O)NCC(=O)N[C@@H](Cc1c[nH]c2ccccc12)C(=O)N[C@@H](CCSC)C(=O)N[C@@H](CC(=O)O)C(=O)N[C@@H](Cc1ccccc1)C(N)=O,Potency,[1],inactive
same,Potency,[2],15.8 µM (active)
CC(=O)O[C@H]1CC[C@@]2(C)C(=CC[C@H]3[C@@H]4CC[C@H](C(C)=O)[C@@]4(C)CC[C@@H]32)C1,Potency,[1],inactive
same,Potency,[2],inactive
CC#CCC(C)[C@H](O)/C=C/[C@@H]1[C@H]2c3cccc(CCCC(=O)O)c3O[C@H]2C[C@H]1O (some centres undefined),Potency,[1],inactive
same,Potency,[2],inactive
CC(=O)OCC(=O)[C@@]1(O)[C@H](C)C[C@H]2[C@@H]3C[C@H](F)C4=CC(=O)C=C[C@]4(C)[C@H]3[C@@H](O)C[C@@]21C,Potency,[1],inactive
same,Potency,[2],inactive
CN[C@@H]1CCc2[nH]c3ccc(C(N)=O)cc3c2C1,Potency,[1],inactive
same,Potency,[2],inactive
O=S(O)CNc1ccc(S(=O)(=O)c2ccc(NCS(=O)O)cc2)cc1,Potency,[1],inactive
same,Potency,[2],inactive
NCCCC[C@H](NC(=O)[C@@H]1CCCN1C(=O)[C@@H]1CSSC[C@H](NC(=O)CNC(=O)CNC(=O)CN)C(=O)N[C@@H](Cc2ccc(O)cc2)C(=O)N[C@@H](Cc2ccccc2)C(=O)N[C@@H](CCC(N)=O)C(=O)N[C@@H](CC(N)=O)C(=O)N1)C(=O)NCC(N)=O (H-GGGCYFQNCPKG-NH2; disulfide 4-9),Potency,[1],inactive
same,Potency,[2],inactive
C/C(=C(/CCO)SSCC1CCCO1)N(C=O)Cc1cnc(C)nc1N (centres undefined),Potency,[1],inactive
same,Potency,[2],inactive
COC(=O)Nc1cc(Nc2cc(NC3CC3)c3ncc(C#N)n3n2)c(Cl)c(N2CCN(C)CC2)c1,Potency,[1],inactive
same,Potency,[2],inactive
CN=C(NC)NCc1ccccc1,Potency,[1],inactive
same,Potency,[2],inactive
CC(CC(c1ccccc1)c1ccccc1)NC(C)(C)C (centres undefined),Potency,[1],inactive
same,Potency,[2],inactive
OC(CN1CCCCC1)c1cc(-c2ccccc2)on1 (centres undefined),Potency,[1],inactive
same,Potency,[2],inactive
CCCCC(=O)O,Potency,[1],inactive
same,Potency,[2],inactive
CC(=O)O[C@H]1C[C@@H]2CC[C@@H]3[C@H](CC[C@@]4(C)[C@H]3C[C@H](N3CC[N+](C)(C)CC3)[C@@H]4OC(C)=O)[C@@]2(C)C[C@@H]1N1CC[N+](C)(C)CC1,Potency,[1],inactive
same,Potency,[2],inactive
O=P(O)(O)C(Sc1ccc(Cl)cc1)P(=O)(O)O,"activity, negative = inhibition",[1],3.51% [at 0.4 µM]
same,outcome,[2],inactive [at 0.409 µM]
C=Cc1ccccc1,Potency,[1],inactive
same,Potency,[2],inactive
CCOc1ccc(N=C(C)Nc2ccc(OCC)cc2)cc1,Potency,[1],inactive
same,Potency,[2],inactive
CN1CC(O)c2cc(N=NC(N)=O)c(O)cc21 (centres undefined),Potency,[1],inactive
same,Potency,[2],inactive
CC(C)(C)CC(=O)OCC(=O)[C@@]12OC(C)(C)O[C@@H]1C[C@H]1[C@@H]3CCC4=CC(=O)C=C[C@]4(C)[C@@]3(F)[C@@H](O)C[C@@]12C,Potency,[1],inactive
same,Potency,[2],inactive
CO[C@H]1[C@@H](O)[C@H](N)[C@@H](O[C@H]2O[C@H]([C@H](C)N)CC[C@H]2N)[C@H](O)[C@@H]1N(C)C(=O)CN,Potency,[1],inactive
same,Potency,[2],inactive
COc1ccc(CCNCC(O)COc2cccc(C)c2)cc1OC (centres undefined),Potency,[1],inactive
same,Potency,[2],inactive
OCC(O)COc1ccc(Cl)cc1 (centres undefined),Potency,[1],inactive
same,Potency,[2],inactive
Cc1c(N)nc(C(CC(N)=O)NCC(N)C(N)=O)nc1C(=O)NC(C(=O)NC(C)C(O)C(C)C(=O)NC(C(=O)NCCc1nc(-c2nc(C(=O)NCCCN[C@@H](C)c3ccccc3)cs2)cs1)C(C)O)C(O[C@@H]1O[C@@H](CO)[C@@H](O)[C@H](O)[C@@H]1O[C@H]1O[C@H](CO)[C@@H](O)[C@H](OC(N)=O)[C@@H]1O)c1cnc[nH]1 (some centres undefined),Potency,[1],inactive
same,Potency,[2],inactive
Cc1[nH]cnc1C[C@H]1CCc2c(C)c3ccccc3n2C1=O,Potency,[1],inactive
same,Potency,[2],inactive
O=P(O)(O)C(O)(Cc1cnc2ccccn12)P(=O)(O)O,"activity, negative = inhibition",[1],-12.2% [at 0.4 µM]
same,"activity change, negative = inhibition",[2],0.142% [at 0.409 µM]
CC(C)(C)NC(=O)[C@H]1CC[C@H]2[C@@H]3CC=C4C=C(C(=O)O)CC[C@]4(C)[C@H]3CC[C@]12C,Potency,[1],inactive
same,Potency,[2],inactive
CCCCOC(=O)C(=O)Nc1cccc(-c2nn[nH]n2)c1,Potency,[1],inactive
same,Potency,[2],inactive
COc1ccc(CNCC(O)COc2ccc3[nH]c(=O)ccc3c2)cc1OC (centres undefined),Potency,[1],inactive
same,Potency,[2],inactive
CCCCCCCCCCCCCCCC(=O)OCCC1CCN(CCCN2c3ccccc3Sc3ccc(S(=O)(=O)N(C)C)cc32)CC1,Potency,[1],inactive
same,Potency,[2],inactive
Cc1cccc(C)c1N(CCCc1cccnc1)C(=O)C(C)N (centres undefined),Potency,[1],inactive
same,Potency,[2],inactive
CNC[C@@H]1CC[C@@H](N)[C@@H](O[C@H]2[C@H](O)[C@@H](O[C@H]3OC[C@](C)(O)[C@H](NC)[C@H]3O)[C@H](N)C[C@@H]2N)O1,Potency,[1],inactive
same,Potency,[2],inactive
CN1CCN(C2=Nc3ccccc3Cc3ccccc32)CC1,Potency,[1],inactive
same,Potency,[2],inactive
CCN1CCCC1CNC(=O)c1cc(S(=O)(=O)CC)ccc1OC (centres undefined),Potency,[1],inactive
same,Potency,[2],inactive
CC1(S(=O)(=O)O)CC(=O)c2ccccc2C1=O (centres undefined),Potency,[1],2.02 µM (active)
same,Potency,[2],0.891 µM (active)
CCCCc1cc2c(=O)c(C(=O)OC)c[nH]c2cc1OCc1ccccc1,Potency,[1],inactive
same,Potency,[2],inactive
CO/N=C(\C(=O)N[C@@H]1C(=O)N2C(C(=O)OCOC(=O)C(C)(C)C)=C(/C=C\c3scnc3C)CS[C@H]12)c1csc(N)n1,Potency,[1],4.53 µM (active)
same,Potency,[2],14.1 µM (active)
O=C(NCCO)c1cccc(-c2cc(Nc3ccc(OC(F)(F)F)cc3)ncn2)c1,Potency,[1],inactive
same,Potency,[2],inactive
same,Potency,[3],inactive
same,Potency,[4],inactive
same,Potency,[5],inactive
O=C(O)c1ccc(N2C(=O)/C(=C/c3ccc(-c4ccc([N+](=O)[O-])cc4)o3)C=C2c2ccccc2)cc1,Potency,[1],inactive
same,Potency,[2],inactive
same,Potency,[3],inactive
same,Potency,[4],0.423 µM (active)
COc1c(C)cnc(Cn2cc(C#CCC(C)(C)O)c3c(Cl)nc(N)nc32)c1C,Potency,[1],inactive
same,Potency,[2],inactive
same,Potency,[3],inactive
same,Potency,[4],inactive
same,Potency,[5],inactive
